PubChem BioAssay (Tox21)
Records with an inconclusive call do not appear. Activity calls are given as the source filed them. Unless noted, the call rests on the fitted dose curve; in most records, active means well fitted curve in the direction sought with a large enough effect in the repeat runs; inconclusive means weak or mixed curves; inactive means no such curve, though single readings can be large; an effect the other way counts as inactive or inconclusive.

Experiments:
[1] = qHTS assay to identify small molecule agonists of the sonic hedgehog signaling (Shh) pathway - cell viability counter screen (AID 1259366); further: nearly all actives have a fitted effect of over 50% in size
Outline: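 Cytotoxicity counter screen run in the same wells as the Shh reporter assay. NIH/3T3 cells carrying a Gli1 response element–driven luciferase were treated with DMSO-dissolved compounds for 24hr, and live-cell protease activity was measured with CellTiter-Fluor.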

[2] = qHTS assay to identify small molecule antagonists of the sonic hedgehog signaling (Shh) pathway - cell viability counter screen (AID 1259367); further: nearly all actives have a fitted effect of over 55% in size
Outline: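 Fluorescence read-out (CellTiter-Fluor, 1 hr at 37C) taken after 23 hr compound treatment of 3T3 Gli1-Luc cells stimulated with conditioned medium. Cells were seeded at 2,000 per well and pre-incubated 4 hr.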

[3] = qHTS assay to identify small molecule agonists of the sonic hedgehog signaling (Shh) pathway (AID 1259368; calls by dose curve;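 further: NIH/3T3-derived 3T3Gli1-Luc cells carrying a stable Gli1-driven firefly luciferase reporter; series mostly up to about 92 µM; nearly all actives have a fitted effect of over 15% in size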)
Outline: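 Cells of a mouse NIH/3T3 clone stably expressing luciferase under the Gli1 transcriptional response element are exposed to test chemicals for 24 hr at 37 C. Pathway activation is detected as a rise in luminescence.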

[4] = qHTS assay to identify small molecule antagonists of the sonic hedgehog signaling (Shh) pathway (AID 1259369; calls by dose curve; further: nearly all actives have a fitted effect of over 45% in size; further: potency means the concentration at half of the fitted maximal effect)
Outline: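 Cells are plated and held 4hr at 37 C, compounds (DMSO) are pinned in, conditioned medium is added to stimulate the pathway, and after 24hr luciferase reagent is added for 30min before luminescence is read.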

[5] = qHTS assay to identify small molecule agonists of the androgen receptor (AR) signaling pathway in the presence of an antagonist - cell viability counter screen (AID 1259379);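 further: MDA-kb2 human breast cancer cells carrying an MMTV luciferase reporter; series mostly up to about 92 µM; nearly all actives have a fitted effect of over 25% in size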
Outline: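 Cytotoxicity is assessed by CellTiter-Fluor in MDA-kb2 cells carrying an MMTV-driven luciferase reporter. Cells receive 3.0uM nilutamide plus compounds at 15 concentrations and incubate 16 hr at 37C without CO2 before fluorescence reading.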

[6] = qHTS assay to identify small molecule agonists of the estrogen receptor beta (ER-beta) signaling pathway - cell viability counter screen (AID 1259380); further: nearly all actives have a fitted effect of over 30% in size; further: potency means the concentration at half of the fitted maximal effect
Outline: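 Cytotoxicity is measured in parallel with the reporter screen: after 16 hr compound exposure at 37C and a 2 hr LiveBLAzer step, CellTiter-Glo is added to the same ER-beta-UAS-bla HEK293T wells and luminescence read after 30 min.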

[7] = qHTS assay to identify small molecule antagonists of the estrogen receptor beta (ER-beta) signaling pathway - cell viability counter screen (AID 1259382); further: series mostly up to about 92 µM; nearly all actives have a fitted effect of over 55% in size
Outline: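 Cytotoxicity counter screen multiplexed with the beta-lactamase antagonist assay: GripTite HEK293T ER-beta-bla cells were treated 16 hr with test chemicals in the presence of 1nM 17-beta-estradiol, and viability was measured by CellTiter-Glo.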

[8] = molecular target: Androgen receptor (Homo sapiens) (UniProt P10275); test: qHTS assay to identify small molecule agonists of the androgen receptor (AR) signaling pathway in the presence of an antagonist (AID 1259381; calls by dose curve; further: nearly all actives have a fitted effect of over 15% in size)
Sequence of Androgen receptor (Homo sapiens) (P10275 whole entry, looked up): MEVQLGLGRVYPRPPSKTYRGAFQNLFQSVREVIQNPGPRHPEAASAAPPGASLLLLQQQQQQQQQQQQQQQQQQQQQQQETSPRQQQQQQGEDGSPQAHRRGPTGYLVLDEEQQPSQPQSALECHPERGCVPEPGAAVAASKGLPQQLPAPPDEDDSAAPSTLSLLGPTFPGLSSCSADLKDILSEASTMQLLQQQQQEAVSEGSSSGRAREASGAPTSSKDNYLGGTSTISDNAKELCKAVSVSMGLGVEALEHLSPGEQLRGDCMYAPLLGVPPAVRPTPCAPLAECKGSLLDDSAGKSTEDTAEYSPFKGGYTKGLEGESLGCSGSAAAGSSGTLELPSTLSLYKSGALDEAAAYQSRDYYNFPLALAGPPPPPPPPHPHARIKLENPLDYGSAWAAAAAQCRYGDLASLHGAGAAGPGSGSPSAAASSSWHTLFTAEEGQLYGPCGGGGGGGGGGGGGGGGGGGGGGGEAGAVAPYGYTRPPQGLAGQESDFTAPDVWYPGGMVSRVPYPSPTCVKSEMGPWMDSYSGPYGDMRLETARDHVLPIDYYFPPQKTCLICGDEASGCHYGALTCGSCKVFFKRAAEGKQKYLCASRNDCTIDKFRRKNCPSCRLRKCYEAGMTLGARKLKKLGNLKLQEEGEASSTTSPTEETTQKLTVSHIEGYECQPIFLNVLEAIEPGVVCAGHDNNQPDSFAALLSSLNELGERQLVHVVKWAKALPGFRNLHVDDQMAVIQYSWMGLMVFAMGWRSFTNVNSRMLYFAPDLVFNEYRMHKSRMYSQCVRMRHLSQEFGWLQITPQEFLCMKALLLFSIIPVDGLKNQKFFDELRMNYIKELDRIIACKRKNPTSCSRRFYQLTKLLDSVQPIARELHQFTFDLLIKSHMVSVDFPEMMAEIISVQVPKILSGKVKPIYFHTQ
Outline: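 Agonist-mode confirmation screen: human MDA-kb2 cells stably expressing luciferase under an MMTV promoter bearing AR and GR response elements, co-treated with 3.0uM nilutamide (final). Luminescence measured after 16hr compound incubation.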

[9] = molecular target: Estrogen receptor beta (Homo sapiens) (UniProt Q92731); test: qHTS assay to identify small molecule antagonists of the estrogen receptor beta (ER-beta) signaling pathway (AID 1259378; active means well fitted inhibition curve with a large enough effect in the signal ratio in the repeat runs, not every such curve was filed as active; the % refers to the signal ratio)
Sequence of Estrogen receptor beta (Homo sapiens) (Q92731 whole entry, looked up): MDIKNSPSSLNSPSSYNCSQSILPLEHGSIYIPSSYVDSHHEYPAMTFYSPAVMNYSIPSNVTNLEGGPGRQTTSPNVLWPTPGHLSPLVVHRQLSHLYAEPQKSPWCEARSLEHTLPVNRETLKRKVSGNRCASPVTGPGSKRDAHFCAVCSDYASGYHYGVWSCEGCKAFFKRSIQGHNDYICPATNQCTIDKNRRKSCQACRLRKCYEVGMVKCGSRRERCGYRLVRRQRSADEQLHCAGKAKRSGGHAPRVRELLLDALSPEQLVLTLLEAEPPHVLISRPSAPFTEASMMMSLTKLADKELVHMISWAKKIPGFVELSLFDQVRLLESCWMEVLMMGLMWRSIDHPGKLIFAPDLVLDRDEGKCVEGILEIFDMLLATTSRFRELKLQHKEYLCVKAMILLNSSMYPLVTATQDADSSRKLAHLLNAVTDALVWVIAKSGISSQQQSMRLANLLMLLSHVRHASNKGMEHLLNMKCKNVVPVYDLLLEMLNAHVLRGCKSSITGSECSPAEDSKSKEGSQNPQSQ
Outline: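 ER-beta-UAS-bla HEK293T cells in 2% charcoal-stripped FBS medium treated with compound plus 1nM final 17-beta-estradiol for 16 hr at 37C. Beta-lactamase reporter read by FRET substrate fluorescence after 2 hours at room temperature.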

[10] = molecular target: Estrogen receptor beta (Homo sapiens) (UniProt Q92731); test: qHTS assay to identify small molecule agonists of the estrogen receptor beta (ER-beta) signaling pathway (AID 1259377; active means well fitted activation curve with a large enough effect in the signal ratio in the repeat runs, not every such curve was filed as active; the % refers to the signal ratio)
Outline: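 HEK293T ER-beta-UAS-bla; 2% charcoal-stripped FBS; cells pre-incubated 6 hr, compound 16 hr, 37C/5% CO2; LiveBLAzer B/G FRET substrate 2 h RT; fluorescence intensity read.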
On the % scale 0 is the no-effect control and ±100 the full control effect.

CCCc1ccc(O)c(OC)c1
inactive: outcome [1] | outcome [2] | outcome [3] | Potency [4] | outcome [5] | Potency [6] | outcome [7]

CCCCCC(=O)CC
inactive: outcome [1] | outcome [2] | outcome [3] | Potency [4] | outcome [5] | Potency [6] | outcome [7]

CC/C=C\CCOC(=O)c1ccccc1
inactive: outcome [1] | outcome [2] | outcome [3] | Potency [4] | outcome [5] | Potency [6] | outcome [8] | outcome [7]

Cc1cccc(N)n1
inactive: outcome [1] | outcome [2] | outcome [3] | Potency [4] | outcome [9] | outcome [5] | Potency [6] | outcome [7]

COC(=O)N/N=C/c1c[n+]([O-])c2ccccc2[n+]1[O-]
inactive: outcome [1] | outcome [2] | outcome [3] | Potency [4] | outcome [5] | Potency [6] | outcome [7]

OCCC(F)(F)C(F)(F)C(F)(F)C(F)(F)C(F)(F)C(F)(F)F
inactive: outcome [1] | outcome [2] | outcome [3] | Potency [10] | outcome [9] | outcome [5] | Potency [6] | outcome [7]

C[C@@H]1CC[C@@]2(OC1)O[C@H]1C[C@H]3[C@@H]4CC[C@H]5C[C@@H](O)CC[C@]5(C)[C@H]4CC(=O)[C@]3(C)[C@H]1[C@@H]2C
inactive: viability change, negative = cytotoxic [1] -4.38% [at 8.39 µM] | viability change, negative = cytotoxic [2] 0.938% [at 8.39 µM] | activity change [3] -0.0264% [at 8.39 µM] | activity change, negative = inhibition [4] 0.87% [at 8.39 µM] | activity change, negative = cytotoxicity [5] 0.258% [at 8.39 µM] | activity change, negative = cytotoxicity [6] 3.8% [at 8.39 µM] | activity change, negative = cytotoxicity [7] 3.19% [at 8.39 µM]

O=P(O)(O)C(O)(Cc1cccnc1)P(=O)(O)O
inactive: outcome [1] | outcome [2] | outcome [3] | Potency [4] | outcome [5] | Potency [6] | outcome [7]

CCCC(=O)CC
inactive: outcome [1] | outcome [2] | outcome [3] | Potency [10] | outcome [9] | outcome [5] | Potency [6] | outcome [7]

Nc1nc(Cl)cc(Cl)n1
inactive: outcome [1] | outcome [2] | outcome [3] | Potency [10] | outcome [9] | outcome [5] | Potency [6] | outcome [7]

Cc1nc2ccc(Cl)cc2[nH]1
inactive: outcome [1] | outcome [2] | outcome [3] | Potency [10] | outcome [9] | outcome [5] | Potency [6] | outcome [7]

CO/N=C(\C(=O)O)c1csc(NC(=O)CCl)n1
inactive: outcome [1] | outcome [2] | outcome [3] | Potency [4] | outcome [5] | Potency [6] | outcome [7]

CCOc1ccccc1OCCN[C@H](C)Cc1ccc(OC)c(S(N)(=O)=O)c1
inactive: outcome [1] | outcome [2] | outcome [3] | Potency [10] | outcome [9] | outcome [5] | Potency [6] | outcome [7]

C/C=C(\C)C(=O)OC/C=C(\C)CCC=C(C)C
inactive: outcome [1] | outcome [2] | outcome [3] | Potency [10] | outcome [9] | outcome [5] | Potency [6] | outcome [7]

C[C@@H](CN1CC(=O)NC(=O)C1)N1CC(=O)NC(=O)C1
inactive: outcome [1] | outcome [2] | outcome [3] | Potency [10] | outcome [9] | outcome [5] | Potency [6] | outcome [8] | outcome [7]

CCOC(=O)COc1ccc2c(C)c(CCN(CC)CC)c(=O)oc2c1Cl
inactive: outcome [1] | outcome [2] | outcome [3] | Potency [4] | outcome [5] | Potency [6] | outcome [7]

Cc1ccc2ccccc2n1
inactive: outcome [1] | outcome [2] | outcome [3] | Potency [10] | outcome [9] | outcome [5] | Potency [6] | outcome [7]

O=C[C@@H](O)[C@H](O)[C@H](O)CO
inactive: outcome [1] | outcome [2] | outcome [3] | Potency [10] | outcome [9] | outcome [5] | Potency [6] | outcome [8] | outcome [7]

CC(=O)Nc1ccc(S(=O)(=O)Nc2cc(C)on2)cc1
inactive: outcome [1] | outcome [2] | outcome [3] | Potency [4] | outcome [5] | Potency [6] | outcome [7]

COc1cc(C(=O)NC2CCCNC2)cc(OC)c1OC (stereo not drawn)
inactive: outcome [1] | outcome [2] | outcome [3] | Potency [10] | outcome [9] | outcome [5] | Potency [6] | outcome [7]

O=C(O)CCCCCCCCCC(=O)O
inactive: outcome [1] | outcome [2] | outcome [3] | Potency [10] | outcome [9] | outcome [5] | Potency [6] | outcome [8] | outcome [7]

CCCCc1ccc(Cl)cc1
inactive: outcome [1] | outcome [2] | outcome [3] | Potency [10] | outcome [9] | outcome [5] | Potency [6] | outcome [7]

CCCCN(CCCC)CCCCCCN(CCCC)CCCC
inactive: outcome [1] | outcome [2] | outcome [3] | Potency [10] | outcome [9] | outcome [5] | Potency [6] | outcome [7]

CC(C)OC(=O)C(C(=O)OC(C)C)=C1SC=CS1
inactive: outcome [1] | outcome [2] | outcome [3] | outcome [5] | outcome [7]
active: Potency [4] 4.73 µM | Potency [6] 18.8 µM

N#CC1(N)CCCCC1
inactive: outcome [1] | outcome [2] | outcome [3] | Potency [10] | outcome [9] | outcome [5] | Potency [6] | outcome [7]

N[C@H]1C(O)O[C@H](CO)[C@@H](O)[C@@H]1O (stereo partly drawn)
inactive: outcome [1] | outcome [2] | outcome [3] | Potency [10] | outcome [9] | outcome [5] | Potency [6] | outcome [8] | outcome [7]
